Compound activity deposited in PubChem BioAssay by several laboratories.
Efflux pump inh: inhibitors of Candida efflux pumps in yeast, primary screen, S. cerevisiae, Nile Red, multiplex. S. cerevisiae Candida pump triplex. inhibition, % at 10 µM. 330,000 compounds, 0.44% hits. AID 485275, 2010;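 active = plate passing quality check with inhibition over a set limit, or well fluorescence over plate mean plus 4 SD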;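 also: Nile Red retained in pooled yeast measured as flow cytometry median fluorescence; higher means more Nile Red kept so more efflux inhibition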
PHOSPHO1 block: PubChem AID 1565 | recombinant PHOSPHO1, absorbance phosphatase assay | Phosphoethanolamine/phosphocholine phosphatase (Homo sapiens), Q8TCT1 | inhibition, % at 13.3 µM | 290,000 compounds, 1.1% hits; in the data active = inhibition above about 60%
Target sequence (Q8TCT1 whole entry, looked up): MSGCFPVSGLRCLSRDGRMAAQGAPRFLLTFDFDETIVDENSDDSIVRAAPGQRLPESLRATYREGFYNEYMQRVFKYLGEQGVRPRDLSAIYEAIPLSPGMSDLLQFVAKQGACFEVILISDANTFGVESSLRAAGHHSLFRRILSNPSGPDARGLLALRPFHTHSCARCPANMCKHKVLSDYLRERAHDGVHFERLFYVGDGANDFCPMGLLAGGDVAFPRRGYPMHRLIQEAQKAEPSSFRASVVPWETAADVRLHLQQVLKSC
Cardio protect: cardioprotection against H2O2-induced cell death, primary screen, uHTS, H9c2 cells, ATPLite luminescence | protection from H2O2 cell death, % at 20 µM | 360,000 compounds, 0.63% hits | H9c2 cardiomyocytes, H2O2 injury protection, 2 h;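 active = compounds giving at least 50% protection of heart cells from peroxide-induced death in the single-dose screen, raw or plate-pattern-corrected value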
Calb FLC: C. albicans growth inhibition with fluconazole, primary screen, CaCi-2 strain, Alamar Blue fluorescence | C. albicans CaCi-2 (fluconazole-resistant clinical isolate) + fluconazole, 48 h | growth inhibition, % (test concentration not listed) | 300,000 compounds, 0.57% hits | AID 1979, 2009;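 active = growth inhibition above about 58% in most replicates, limit read from the data, passing the limit was not always enough; inconclusive = exactly half the replicates above a set limit; inactive = most replicates below a set limit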;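 also: all wells also contain fluconazole at 8 µg/ml as a sub-toxic cotreatment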
KCC2 mod: KCC2 cotransporter modulators, thallium flux, primary screen, cell-based, HEK293 KCC2, FluoZin-2 fluorescence, MLSMR | Solute carrier family 12 member 5 (Homo sapiens), Q9H2X9 | KCC2 cells, thallium flux FluoZin-2 fluorescence | B-score of Tl+ flux slope (higher = more flux/activation; lower = inhibition) at 10 µM | 190,000 compounds, 2.2% hits | AID 1456, 2008;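 active = thallium flux slope and its plate-corrected score both differing from the plate sample mean at a set confidence after two filtering rounds, in either direction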;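 also: slope of fluorescence scaled to starting intensity during 10 to 20 s after thallium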
KCC2 secondary: KCC2 modulators in sodium-free buffer, confirmation, cell-based, HEK293 KCC2, thallium flux, secondary assay; shares compounds with KCC2 mod; FluoZin2 fluorescence; hits give high values; normalised thallium flux (F/F0 slope) at 10 µM; 3,700 compounds, 15% hits;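 active = thallium flux slope above the same plate's solvent-only control mean plus 3 SD; inconclusive = the two replicate wells disagree; inactive = no significant difference from solvent-only control wells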
KCC2 bumet counter: thallium flux persisting under bumetanide in KCC2 cells, confirmation, counter-screen for KCC2 modulator project, cell-based, HEK293 KCC2, FluoZin2, secondary assay 3; shares compounds with KCC2 mod; HEK293-KCC2 + bumetanide/ouabain; hits give high values; normalized thallium flux at 10 µM; 3,700 compounds, 49% hits; AID 1714, 2009;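 active = thallium entry rate above the same plate's blocked-transporter control wells by more than 3 SD; inconclusive = the two repeat wells disagree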;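 also: raw slope of fluorescence over initial fluorescence between 10 and 20 s after thallium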
KCC2 secondary2: KCC2 modulators without ouabain present, confirmation, cell-based, HEK293 KCC2, thallium flux, FluoZin2, secondary assay 2; normalized thallium flux at 10 µM; thallium flux FluoZin2 fluorescence; actives lie on both sides; F/F0 rise rate, 10–20 s post-thallium; shares compounds with KCC2 mod; 3,700 compounds, 23% hits;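 active = thallium flux slope more than 3 SD above or below the plate's solvent-only control mean, mostly below; inconclusive = the two repeat wells disagreed; inactive = no significant shift from solvent-only controls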
HEK counter1: thallium flux modulation in parental HEK cells, confirmation, counter-screen for KCC2 modulator project, cell-based, counterscreen 1; 3,700 compounds, 46% hits; HEK293 parental cells, thallium flux FluoZin2, ouabain; baseline-ratio fluorescence slope, 10–20 s after thallium; thallium flux rate (normalised fluorescence) at 10 µM; shares compounds with KCC2 mod;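 active = thallium flux rate significantly above the same plate's solvent-only control wells, beyond their mean plus 3 SD; inconclusive = the two replicate wells gave conflicting results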
KCC2 retest ouab: KCC2 inhibitors and activators, ouabain retest, confirmation, HEK-KCC2 cells; HEK293-KCC2, thallium flux FluoZin2 fluorescence; bidirectional: low = inhibitor, high = activator; raw Tl+ flux slope (below DMSO = inhibition, above = activation) at 10 µM; 3,700 compounds, 48% hits; AID 1717, 2009; shares compounds with KCC2 mod;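 active = thallium flux slope beyond 3 SD from same-plate DMSO control mean in most replicates, usually higher, sometimes lower; inconclusive = repeat tests gave conflicting results; inactive = no significant difference from controls in most replicates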;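 also: slope of initial-normalized fluorescence between seconds 10 and 20 after thallium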
HEK293 Tl flux2: native HEK Tl+ uptake effects, second counter-screen – HEK cells, counterscreen 2, counter-screen for KCC2 modulator project, confirmation | shares compounds with KCC2 mod | HEK293 parental, thallium flux FluoZin-2 fluorescence slope | thallium flux slope at 10 µM | 3,700 compounds, 33% hits | AID 1718, 2009;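 active = thallium flux slope above the same plate's solvent-control mean plus 3 SD in both duplicate wells; inconclusive = duplicate wells that disagreed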;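 also: run without ouabain in cells lacking the KCC2 cotransporter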
Each line names hits and unclear results; the compound was inactive in the other large screens (follow-up assays come after a bar, where shown). In the library only some 3.3% were active in any assay of this set; here they are far more common.

CCCC(C)c1nnc(NC(=O)COc2ccc3c(c2)OCO3)s1 (centres undefined)	none (no result: KCC2 mod)
C=CCNC(=O)C1CCN(c2c([N+](=O)[O-])cc(C(F)(F)F)cc2[N+](=O)[O-])CC1	none (no result: KCC2 mod) | KCC2 secondary inactive | KCC2 bumet counter inactive | KCC2 secondary2 inactive | HEK counter1 inactive | KCC2 retest ouab inactive | HEK293 Tl flux2 inconclusive
O=[N+]([O-])c1ccc(CSc2nnc(SCc3ccccc3)s2)cc1	KCC2 mod -5.4 | KCC2 secondary inactive | KCC2 bumet counter inactive | KCC2 secondary2 0.024 | HEK counter1 inactive | KCC2 retest ouab 0.014 | HEK293 Tl flux2 inactive
COc1cc(CNn2c(C)n[nH]c2=S)cc(Br)c1OCc1ccc(F)cc1	none
COc1ccc(C(=O)N2CCCC(c3ccccc3)C2)cc1 (centres undefined)	KCC2 mod -4.8 (no result: Calb FLC) | KCC2 secondary inactive | KCC2 bumet counter 0.0073 | KCC2 secondary2 0.025 | HEK counter1 inactive | KCC2 retest ouab inconclusive | HEK293 Tl flux2 inactive
COc1ccc(CNC(=S)N/N=C(\C)c2ccc(OC)cc2)cc1	none
C=CCc1cc(Cl)ccc1OCCOCCNCCOC	none
COC(=O)C(NS(C)(=O)=O)(c1c(C)[nH]c2ccccc12)C(F)(F)F (centres undefined)	KCC2 mod -4.4 | KCC2 secondary inactive | KCC2 bumet counter inconclusive | KCC2 secondary2 inactive | HEK counter1 inactive | KCC2 retest ouab inactive | HEK293 Tl flux2 inactive
CCOc1ccc(-c2nnc(-c3cccs3)o2)cc1OCC	none
Cc1ccc(NC(=O)CSc2ccc(-c3ccco3)nn2)cc1	KCC2 mod -3.3 | KCC2 secondary inactive | KCC2 bumet counter inactive | KCC2 secondary2 0.022 | HEK counter1 inactive | KCC2 retest ouab inactive | HEK293 Tl flux2 inactive
Cc1cnc(C(=O)OCC(=O)N2c3ccccc3NC(=O)C2(C)C)cn1	none
CN(Cc1ccccc1)c1oc(COc2ccccc2F)nc1C#N	none (no result: KCC2 mod) | KCC2 secondary inactive | KCC2 bumet counter inactive | KCC2 secondary2 inactive | HEK counter1 inactive | KCC2 retest ouab inconclusive | HEK293 Tl flux2 inactive
Cn1c(Cn2c3ccccc3c3ccccc32)n[nH]c1=S	none (no result: KCC2 mod)
CC1CCCCN1C(=O)COC(=O)C1CCN(S(=O)(=O)c2c(Cl)cccc2Cl)CC1 (centres undefined)	none (no result: KCC2 mod)
CCOc1cc(N(CC)CC)ccc1/C=C(/C#N)c1nc2ccccc2[nH]1	none (no result: KCC2 mod) | KCC2 secondary 0.0077 | KCC2 bumet counter -0.0033 | KCC2 secondary2 inactive | HEK counter1 inconclusive | KCC2 retest ouab 0.0081 | HEK293 Tl flux2 inactive
CC1=NN(c2nc(-c3ccccc3)cs2)C(=O)C1N=Nc1ccccc1 (centres undefined)	KCC2 mod 6.6 | KCC2 secondary inactive | KCC2 bumet counter 0.051 | KCC2 secondary2 inactive | HEK counter1 0.015 | KCC2 retest ouab inconclusive | HEK293 Tl flux2 inactive
O=C1NC(=S)N(C(=O)c2ccc(F)cc2)/C1=C/c1ccccc1	KCC2 mod 26 | KCC2 secondary 0.021 | KCC2 bumet counter 0.082 | KCC2 secondary2 inconclusive | HEK counter1 0.078 | KCC2 retest ouab 0.056 | HEK293 Tl flux2 0.032
CCOC(=O)N1CCN(C(=S)NC(=O)C23CC4CC(CC(C4)C2)C3)CC1	KCC2 mod 5.9 | KCC2 secondary inactive | KCC2 bumet counter 0.03 | KCC2 secondary2 inactive | HEK counter1 0.012 | KCC2 retest ouab inconclusive | HEK293 Tl flux2 inactive
CCc1nnc(NC(=O)CSc2ccc(-c3ccc(C)cc3)nn2)s1	none
COCOc1ccc(C=O)c(O)c1	none (no result: PHOSPHO1 block, KCC2 mod)
CCOc1ccc(-c2ccc(SCC(=O)Nc3nnc(CC)s3)nn2)cc1	KCC2 mod 4 | KCC2 secondary inactive | KCC2 bumet counter 0.0078 | KCC2 secondary2 inactive | HEK counter1 0.01 | KCC2 retest ouab inconclusive | HEK293 Tl flux2 0.013
COc1ccccc1/C(C)=N/NC(=S)NCc1ccccc1	KCC2 mod 6.9 | KCC2 secondary inactive | KCC2 bumet counter 0.015 | KCC2 secondary2 inactive | HEK counter1 0.015 | KCC2 retest ouab inconclusive | HEK293 Tl flux2 0.014
CCCCCCN1C[C@@H](n2cc(-c3ccc(F)cc3)nn2)[C@H](O)C[C@@H]1c1ccccc1	none (no result: Efflux pump inh, PHOSPHO1 block, Calb FLC, KCC2 mod)
CSc1ccc(Cl)c(C(=O)OCC(=O)N2CCN(c3ccccc3)CC2)c1	none (no result: Efflux pump inh, PHOSPHO1 block, Calb FLC, KCC2 mod)
C#CCN(C[C@@H]1[C@@H](OC(=O)NCc2ccccc2F)[C@@H](OC(=O)NCc2ccccc2F)CN(C(=O)OC(C)C)N1C(=O)OC(C)C)S(=O)(=O)c1ccc(C)cc1	none (no result: Efflux pump inh, PHOSPHO1 block, Calb FLC, KCC2 mod)
FC(F)(F)c1nc2ccccc2nc1N/N=C\c1ccccc1	none (no result: KCC2 mod) | KCC2 secondary inactive | KCC2 bumet counter 0.0059 | KCC2 secondary2 inactive | HEK counter1 inactive | KCC2 retest ouab inactive | HEK293 Tl flux2 inactive
CCC(C)[C@@H](C(=O)N1CCNCC1)n1cc(CCCN=C(N)N)nn1 (some centres undefined)	none
O=C(CSc1nc2ccc(N3CCOCC3)cc2c(=O)n1CCc1ccccc1)NCC1CCCO1 (centres undefined)	KCC2 mod 6.7 | KCC2 secondary inactive | KCC2 bumet counter 0.016 | KCC2 secondary2 inactive | HEK counter1 0.009 | KCC2 retest ouab inactive | HEK293 Tl flux2 0.013
Cc1[nH]n(-c2ccccc2)c(=O)c1/C=N/N(c1ccccc1)c1ccccc1	KCC2 mod 68.3 | KCC2 secondary inconclusive | KCC2 bumet counter 0.107 | KCC2 secondary2 0.0718 | HEK counter1 0.0628 | KCC2 retest ouab 0.088 | HEK293 Tl flux2 0.0615
FC(F)c1nc2ccccc2[nH]1	none
C(=C\c1ccccc1)/CSc1nnc(-c2ccccc2)n1Cc1ccco1	PHOSPHO1 block 80 | KCC2 secondary inactive | KCC2 bumet counter inconclusive | KCC2 secondary2 0.023 | HEK counter1 0.0042 | KCC2 retest ouab 0.013 | HEK293 Tl flux2 0.0074
COCC(=O)N1CCC(Oc2ccc(C(=O)N3C[C@H]4CC[C@H]3C4)cc2)CC1	none (no result: KCC2 mod)
CCOC(=O)c1c(C)[nH]c(N=Nc2ccccc2)c1C	KCC2 mod 5.25 | KCC2 secondary inactive | KCC2 bumet counter 0.00975 | KCC2 secondary2 inactive | HEK counter1 0.00913 | KCC2 retest ouab inconclusive | HEK293 Tl flux2 inconclusive
